Measured values: PubChem BioAssay (NCI)
The panel holds about 79,000 compounds, 15% with a hit somewhere; the sample as a whole holds those more often. Activity calls are given as the source filed them. Rule as the data show it: active = growth inhibition above about 70%; inactive = the rest.

Experiment: NCI Yeast Anticancer Drug Screen. Data for the rad50 strain (AID 155);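 also: 0% = growth of vehicle-only cultures of the same strain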
Conditions: S. cerevisiae rad50 strain growth inhibition; at 50.0 µM; active compounds read high
In short: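 Yeast carrying a defined DNA repair defect were exposed to test compounds, and growth was compared with vehicle-treated controls to give percent inhibition.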

SMILES	growth inhibition
S=C(NCc1ccccc1)Nc1ncn[nH]1	5.1% (inactive)
Nc1cc(N)nc(S(=O)(=O)O)n1	-5.75% (inactive)
c1ccc2c3nnc(c2c1)SCCSCCCSCCS3	-24.4% (inactive)
C/C=C1\CN2CCc3c([nH]c4ccccc34)C2CC1CC(=O)N(C)C (stereo not given)	0.9% (inactive)
O=C(Nc1ccccc1)OCC#CCOC(=O)Nc1ccccc1	27.4% (inactive)
CC1(C)C2CCC1(C)C1(C2)OC(CCl)CS1 (stereo not given)	7.4% (inactive)
C/C(CC(=O)Nc1cccc([N+](=O)[O-])c1)=N\NC(=O)CC#N	-3.45% (inactive)
Cn1cnc([N+](=O)[O-])c1Sc1nc2ccccc2[nH]1	-16.4% (inactive)
COC1OC2COC(C2O)C1OS(=O)(=O)c1ccc(C)cc1 (stereo not given)	-3.2% (inactive)
COc1cc2c(cc1OC)C(=O)Cc1ccc3c(c1CN(C)CC2)OCO3	-19.9% (inactive)
O=S(=O)(Nc1ccc(C(F)(F)F)cc1)c1ccc(F)cc1	-5.7% (inactive)
CC(C)C1CCC(C)(C(N)=O)C1 (stereo not given)	8.2% (inactive)
Nc1ccc(C(=O)Nc2ccc(C(=O)Nc3ccc4c(O)cc(S(=O)(=O)O)cc4c3)cc2)cc1	-6.3% (inactive)
CCOC(=O)NC(=O)c1cn(CCCCCOC(=O)NCCCCCCNC(=O)OCCCCCn2cc(C(=O)NC(=O)OCC)c(=O)[nH]c2=O)c(=O)[nH]c1=O	20.6% (inactive)
O=C1c2ccccc2C(=O)c2c1c([N+](=O)[O-])c1c(c2[N+](=O)[O-])OCO1	7.15% (inactive)
O=C(COc1cccc(Cl)c1)Nc1ccccc1	-2.9% (inactive)
CCOc1ccc(-c2cc(-c3ccc(OCC)cc3)cc(-c3ccc(OCC)cc3)c2)cc1	-2.05% (inactive)
Cc1ccc(CCOC(=O)Nc2ccccc2)cc1	-7.55% (inactive)
Cc1c(C2(c3cc(C(C)C)c(O)c(CN(CC(=O)O)CC(=O)O)c3C)OS(=O)(=O)c3ccccc32)cc(C(C)C)c(O)c1CN(CC(=O)O)CC(=O)O	4.3% (inactive)
COc1ccc(CC2c3cc(OC)c(OC)cc3CCN2C(=O)OCc2ccccc2)cc1OC (stereo not given)	25.3% (inactive)

SMILES	growth inhibition
Cc1ccc(S(=O)(=O)OCC2CCC(=O)N2)cc1 (stereo not given)	20.4% (inactive)
Cc1cc2c(=O)cc(-c3ccc(O)cc3)oc2c(C(=O)O)c1C	2.7% (inactive)
COC(=O)C(Cc1ccccc1)NC(=O)C1CSC(C)(C)N1C=O (stereo not given)	3.25% (inactive)
COC(=O)C1(CCC(C)=O)CCC(C)C1=O (stereo not given)	2.55% (inactive)
Cn1c(=O)oc2cc(Br)ccc21	-8.9% (inactive)
COc1ccc(C(=O)C2CCC(C(=O)O)C2)cc1 (stereo not given)	-25.4% (inactive)
CC(=O)[O][Ga]([Br])[O]C(C)=O	6.3% (inactive)
CC(=O)Oc1cc(C)c(OC(C)=O)cc1C	-11.3% (inactive)
O=C(OC1(c2ccccc2)OC(=O)c2ccccc21)c1ccccc1C(=O)c1ccccc1 (stereo not given)	-6.65% (inactive)
CC(=O)Nc1ccc(-c2nnc(SCC(=O)Nc3cccc(C)c3)o2)cc1	5.2% (inactive)
COc1ccccc1N=Nc1c(-c2ccccc2)nn(C(=O)CC(=O)Nc2cccc(C)c2)c1-c1ccccc1	29.1% (inactive)
COC=C(C(=O)OC)C(=O)OC	-1.65% (inactive)
OCC1(CO)CCC=CO1	3.8% (inactive)
NC(=O)C(CCc1ccccc1)(CCc1ccccc1)c1ccc2ccccc2c1	19.5% (inactive)
O=C1CS(=O)(=O)C2(CCCCC2)C(=O)N1	-15.1% (inactive)
O=C(O)/C=C/c1ccc(C(NC(=O)N2C(=O)C=CC2=O)NC(=O)N2C(=O)C=CC2=O)cc1	37.8% (inactive)
CC(=O)NCCC1CN(C(=O)/C=C/I)c2ccccc21 (stereo not given)	-8.4% (inactive)
CCCCCCOCC(=O)O	-6.75% (inactive)
O=C(NCCCCN1CCCC1)C(c1cc2ccccc2s1)C1CCCCC1 (stereo not given)	20.1% (inactive)
Cc1c2cc3c(c1O)C(=O)CC(O3)c1ccc(O)c(c1)-c1cccc(c1O)C(=O)OCC1OC(O2)C(O)C(O)C1O (stereo not given)	51.2% (inactive)

Experiment: NCI Yeast Anticancer Drug Screen. Data for the mec2-1 strain (AID 157)
Conditions: S. cerevisiae mec2-1 strain, at 50.0 µM, active compounds read high
In short: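 Using mec2-1 yeast: add compound, measure growth, express inhibition versus vehicle-treated cultures.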

SMILES	growth inhibition
S=C(NCc1ccccc1)Nc1ncn[nH]1	0.25% (inactive)
Nc1cc(N)nc(S(=O)(=O)O)n1	-12.9% (inactive)
c1ccc2c3nnc(c2c1)SCCSCCCSCCS3	-31.4% (inactive)
C/C=C1\CN2CCc3c([nH]c4ccccc34)C2CC1CC(=O)N(C)C (stereo not given)	-7.75% (inactive)
O=C(Nc1ccccc1)OCC#CCOC(=O)Nc1ccccc1	11.7% (inactive)
CC1(C)C2CCC1(C)C1(C2)OC(CCl)CS1 (stereo not given)	-13.8% (inactive)
C/C(CC(=O)Nc1cccc([N+](=O)[O-])c1)=N\NC(=O)CC#N	-13.3% (inactive)
Cn1cnc([N+](=O)[O-])c1Sc1nc2ccccc2[nH]1	-10.3% (inactive)
COC1OC2COC(C2O)C1OS(=O)(=O)c1ccc(C)cc1 (stereo not given)	9.7% (inactive)
COc1cc2c(cc1OC)C(=O)Cc1ccc3c(c1CN(C)CC2)OCO3	-42.7% (inactive)
O=S(=O)(Nc1ccc(C(F)(F)F)cc1)c1ccc(F)cc1	7.35% (inactive)
CC(C)C1CCC(C)(C(N)=O)C1 (stereo not given)	2.65% (inactive)
Nc1ccc(C(=O)Nc2ccc(C(=O)Nc3ccc4c(O)cc(S(=O)(=O)O)cc4c3)cc2)cc1	-6.65% (inactive)
CCOC(=O)NC(=O)c1cn(CCCCCOC(=O)NCCCCCCNC(=O)OCCCCCn2cc(C(=O)NC(=O)OCC)c(=O)[nH]c2=O)c(=O)[nH]c1=O	13.2% (inactive)
O=C1c2ccccc2C(=O)c2c1c([N+](=O)[O-])c1c(c2[N+](=O)[O-])OCO1	0.15% (inactive)
O=C(COc1cccc(Cl)c1)Nc1ccccc1	-31.9% (inactive)
CCOc1ccc(-c2cc(-c3ccc(OCC)cc3)cc(-c3ccc(OCC)cc3)c2)cc1	-9.7% (inactive)
Cc1ccc(CCOC(=O)Nc2ccccc2)cc1	6.4% (inactive)
Cc1c(C2(c3cc(C(C)C)c(O)c(CN(CC(=O)O)CC(=O)O)c3C)OS(=O)(=O)c3ccccc32)cc(C(C)C)c(O)c1CN(CC(=O)O)CC(=O)O	0.7% (inactive)
COc1ccc(CC2c3cc(OC)c(OC)cc3CCN2C(=O)OCc2ccccc2)cc1OC (stereo not given)	-4.1% (inactive)

SMILES	growth inhibition
Cc1ccc(S(=O)(=O)OCC2CCC(=O)N2)cc1 (stereo not given)	-13.2% (inactive)
Cc1cc2c(=O)cc(-c3ccc(O)cc3)oc2c(C(=O)O)c1C	-4.45% (inactive)
COC(=O)C(Cc1ccccc1)NC(=O)C1CSC(C)(C)N1C=O (stereo not given)	16.4% (inactive)
COC(=O)C1(CCC(C)=O)CCC(C)C1=O (stereo not given)	-4.5% (inactive)
Cn1c(=O)oc2cc(Br)ccc21	0.7% (inactive)
COc1ccc(C(=O)C2CCC(C(=O)O)C2)cc1 (stereo not given)	-27.9% (inactive)
CC(=O)[O][Ga]([Br])[O]C(C)=O	11.8% (inactive)
CC(=O)Oc1cc(C)c(OC(C)=O)cc1C	-14.3% (inactive)
O=C(OC1(c2ccccc2)OC(=O)c2ccccc21)c1ccccc1C(=O)c1ccccc1 (stereo not given)	2.45% (inactive)
CC(=O)Nc1ccc(-c2nnc(SCC(=O)Nc3cccc(C)c3)o2)cc1	14.7% (inactive)
COc1ccccc1N=Nc1c(-c2ccccc2)nn(C(=O)CC(=O)Nc2cccc(C)c2)c1-c1ccccc1	17.5% (inactive)
COC=C(C(=O)OC)C(=O)OC	3.9% (inactive)
OCC1(CO)CCC=CO1	-7.8% (inactive)
NC(=O)C(CCc1ccccc1)(CCc1ccccc1)c1ccc2ccccc2c1	11.2% (inactive)
O=C1CS(=O)(=O)C2(CCCCC2)C(=O)N1	-5.65% (inactive)
O=C(O)/C=C/c1ccc(C(NC(=O)N2C(=O)C=CC2=O)NC(=O)N2C(=O)C=CC2=O)cc1	15.8% (inactive)
CC(=O)NCCC1CN(C(=O)/C=C/I)c2ccccc21 (stereo not given)	30.4% (inactive)
CCCCCCOCC(=O)O	-11.2% (inactive)
O=C(NCCCCN1CCCC1)C(c1cc2ccccc2s1)C1CCCCC1 (stereo not given)	9.25% (inactive)
Cc1c2cc3c(c1O)C(=O)CC(O3)c1ccc(O)c(c1)-c1cccc(c1O)C(=O)OCC1OC(O2)C(O)C(O)C1O (stereo not given)	54.4% (inactive)
